Measured values: a collection of fitness landscapes (doi:10.1016/j.celrep.2020.107928)
Whole data set: some 81,000 sequences, median “one-hybrid fitness for binding NBS DNA” near -0.1, cut for the highest 2% near 0.36. The sample holds the highest values, similar sequences and a random draw of the others, so the mix is not that of the screen.

B1: Caulobacter ParB omega fusion; a variant is named by its letters at X, in order, B8GW30 (parent)
chain: MESVVVGEPGMSEGRRGLGRGLSALLGEVDAAPAQAPGEQLGGSREAPIEILQRNPDQPRRTFREEDLEDLSNSIREKGVLQPILVRPSPDTAGEYQIVAGERAWRAAQRAGLKTVPIMVRELDDLAVLEIGIIENVQRADLNVLEEALSYKVLMEKFERTQENIAQTIGKSXSHVANXMRLLXLPDEVQSYLVSGELTAXHARAIAAAADPVALAKQIIEGGLSVRETEALARKAPNLSAGKSKGGRPPRVKDTDTQALESDLSSVLGLDVSIDHRGSTGTLTITYATLEQLDDLCNRLTRGI

Variants of: B1
Assay: one-hybrid fitness for binding NBS DNA (the Noc-binding site; scaled: cognate 1, non-cognate 0); higher = stronger binding
Details: with NBS DNA site
Method in brief: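 The reporter was HIS3, with the binding site 19 bp from the promoter, in E. coli USO used for bacterial one-hybrid selection of Caulobacter ParB libraries with four specificity codons randomised. Growth was on M9 lacking histidine, with 0.1 mM IPTG and 5 mM 3-AT, for 48 hours at 37°C. Illumina sequencing covered plasmids before and after selection; three replicate libraries were pooled and variants with under 10 reads dropped. A fitness score is the log change in variant-to-wild-type read ratio, rescaled to the cognate and non-cognate references.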

one-hybrid fitness for binding NBS DNA, 0.203:
RSIS
QRYW

one-hybrid fitness for binding NBS DNA, 0.426:
RSST

one-hybrid fitness for binding NBS DNA, 0.474:
RCQS

one-hybrid fitness for binding NBS DNA, 0.362:
QSKM

one-hybrid fitness for binding NBS DNA, 0.251:
QMFS

one-hybrid fitness for binding NBS DNA, 0.464:
QCKM

one-hybrid fitness for binding NBS DNA, 0.417:
QTRW

one-hybrid fitness for binding NBS DNA, 0.416:
RAQS
QMKM

one-hybrid fitness for binding NBS DNA, 0.395:
KRVS

one-hybrid fitness for binding NBS DNA, 0.371:
QCRW

one-hybrid fitness for binding NBS DNA, 0.409:
RMQS
QKKM
RSYS

one-hybrid fitness for binding NBS DNA, 0.272:
KRKN

one-hybrid fitness for binding NBS DNA, 0.439:
QRNQ

one-hybrid fitness for binding NBS DNA, 0.384:
QRRW

one-hybrid fitness for binding NBS DNA, 0.446:
RFRS
PRKW

one-hybrid fitness for binding NBS DNA, 0.258:
QREH

one-hybrid fitness for binding NBS DNA, 0.281:
RCIS

one-hybrid fitness for binding NBS DNA, 0.521:
RCYS

one-hybrid fitness for binding NBS DNA, 0.301:
QRWH

one-hybrid fitness for binding NBS DNA, 0.379:
QHKM

one-hybrid fitness for binding NBS DNA, 0.217:
RFST

one-hybrid fitness for binding NBS DNA, 0.254:
QSRW

one-hybrid fitness for binding NBS DNA, 0.37:
QLQT

one-hybrid fitness for binding NBS DNA, 0.265:
QRVM

one-hybrid fitness for binding NBS DNA, 0.431:
QMFR

one-hybrid fitness for binding NBS DNA, 0.23:
RFGR

one-hybrid fitness for binding NBS DNA, 0.563:
QTKM

one-hybrid fitness for binding NBS DNA, 0.435:
RHST

one-hybrid fitness for binding NBS DNA, 0.455:
RHQS

one-hybrid fitness for binding NBS DNA, 0.308:
QRNP

one-hybrid fitness for binding NBS DNA, 0.526:
TRRT
QCQT

one-hybrid fitness for binding NBS DNA, ≤ 0.2:
SRHE
IGMS
LVKR
RVQD
RVQP
RVPT
QQQI
DRRL
MTMS
RRCP
RRCD
SSEH
RKQN
RSQN
RKQD
RSQD
RTQH
RTQD
RHQH
RHQN
YQLE
WLLP
PIRG
RLRW
TAYQ
ARIK
ACVN
VRHN
IRAF
KMGK
VQSE
DNKI
DLTY
WNVE
RMQH
RAQN
RDQS
RLQH
RAQD
RLQP
RPQS
RMQN
PCVC
NLCG
TPCN
RCCC
VASN
HSTM
SDNA
FLCR
WDPR
GLGG
RSGP
RPGR
RSGH
HRAM
FIVS
DFTV
TRDT
TCRT
TRRN
TRVT
TCKT
TRYS
TCNT
PANE
KSQQ
NCPT
FMKS
QNLL
SKPR
CSPY
QVAP
NRAR
QRFF
DRAR
IFSI
RYTI
HQWA
NIMG
QKQF
QDQT
QTQG
QKQC
QPQT
FPTH
SIGR
LNNM
TFLV
QLGE
CTTF
YCLC
SKES
QLQN
QLQP
MYYS
HTKF
FQTK
QAVM
QTVM
QTWM
QAYM
QPKM
WLRR
NYAI
IRSK
DSWA
ITVR
GKRG
QMQM
QHNM
QHVM
QMVM
QKPM
GAKC
KIRV
QELA
RQLA
DCST
RPST
RISP
RDST
RISH
RHSF
RWST
RHSQ
KFSS
KFVF
LRQC
DWDT
RASG
WCGS
WSGA
LRTY
RSPS
RCDS
RCRD
RPRS
PGSA
INQF
RCMW
QPWY
PDHS
CDSD
TLGI
NQER
HRCR
DVPR
LVEQ
RSRN
RFIS
RFYS
RSRD
GATS
FYHG
RQDG
PLRC
MYHV
MNMN
NSER
IPMG
MNVG
YLLC
QMFD
QMAN
QMAP
KGLV
WVEH
QVVS
VVYG
QCNC
QRDP
QRDD
QRDN
NRRH
WYLT
RDFR
EMRY
KWVR
YLCS
TWCL
SYCN
IVKG
CWPS
QRDM
QSNQ
KICK
QEKS
LWPC
QDAY
RGRV
KRVD
KRKP
KRVH
KRYY
KRVY
KRKD
AKVL
ALSW
HILV
LNQE
DNHT
YLSD
HLNK
MSFM
LRFR
TEAT
QTYW
PRVW
QPRW
PRYW
QRDW
QTDW

one-hybrid fitness for binding NBS DNA, 0.398:
RIST

one-hybrid fitness for binding NBS DNA, 0.598:
QRNH

one-hybrid fitness for binding NBS DNA, 1.01:
QRAR

one-hybrid fitness for binding NBS DNA, 0.541:
RLRS

one-hybrid fitness for binding NBS DNA, 0.248:
RRCN

one-hybrid fitness for binding NBS DNA, 0.239:
QTQC

one-hybrid fitness for binding NBS DNA, 0.44:
QRNC

one-hybrid fitness for binding NBS DNA, 0.215:
QRDQ

one-hybrid fitness for binding NBS DNA, 0.482:
KRKH

one-hybrid fitness for binding NBS DNA, 0.392:
QAKM

one-hybrid fitness for binding NBS DNA, 0.461:
QRNM

one-hybrid fitness for binding NBS DNA, 0.543:
RKQS

one-hybrid fitness for binding NBS DNA, 0.381:
QRDH

one-hybrid fitness for binding NBS DNA, 0.523:
RCGR

one-hybrid fitness for binding NBS DNA, 0.382:
RRCH
RLQS

one-hybrid fitness for binding NBS DNA, 0.661:
RCRS

one-hybrid fitness for binding NBS DNA, 0.253:
KRKM

one-hybrid fitness for binding NBS DNA, 0.364:
QAQT
QRRL

one-hybrid fitness for binding NBS DNA, 0.642:
RRCS
RMRS

one-hybrid fitness for binding NBS DNA, 0.34:
RLYS

one-hybrid fitness for binding NBS DNA, 0.322:
RLRH

one-hybrid fitness for binding NBS DNA, 0.224:
QCNM

one-hybrid fitness for binding NBS DNA, 0.363:
QHQT

one-hybrid fitness for binding NBS DNA, 0.368:
KRKY

one-hybrid fitness for binding NBS DNA, 0.249:
QIKM

one-hybrid fitness for binding NBS DNA, 0.593:
RSRS

one-hybrid fitness for binding NBS DNA, 0.578:
TRKT
QKQT

one-hybrid fitness for binding NBS DNA, 0.227:
QRDC

one-hybrid fitness for binding NBS DNA, 0.38:
TRRS

one-hybrid fitness for binding NBS DNA, 0.486:
QRYH

one-hybrid fitness for binding NBS DNA, 0.411:
QSQT

one-hybrid fitness for binding NBS DNA, 0.361:
RMYS

one-hybrid fitness for binding NBS DNA, 0.438:
RVQT

one-hybrid fitness for binding NBS DNA, 0.459:
RTQS
RSGR
TRNT
QRNN

one-hybrid fitness for binding NBS DNA, 0.536:
KRKS

one-hybrid fitness for binding NBS DNA, 0.334:
TRYT

one-hybrid fitness for binding NBS DNA, 0.602:
QMAR

one-hybrid fitness for binding NBS DNA, 0.531:
RCST

one-hybrid fitness for binding NBS DNA, 0.779:
QRRH

one-hybrid fitness for binding NBS DNA, 0.296:
RRCG

one-hybrid fitness for binding NBS DNA, 0.25:
RMRN

one-hybrid fitness for binding NBS DNA, 0.22:
RAIT

one-hybrid fitness for binding NBS DNA, 0.557:
QRKM

one-hybrid fitness for binding NBS DNA, 0.631:
RVRT

one-hybrid fitness for binding NBS DNA, 0.433:
RSQS

one-hybrid fitness for binding NBS DNA, 0.208:
QCNN

one-hybrid fitness for binding NBS DNA, 0.357:
RVYT

one-hybrid fitness for binding NBS DNA, 0.273:
QKVM

one-hybrid fitness for binding NBS DNA, 0.577:
QTQT

one-hybrid fitness for binding NBS DNA, 0.306:
QRND

one-hybrid fitness for binding NBS DNA, 0.405:
RAST

one-hybrid fitness for binding NBS DNA, 0.865:
QRFR
